{"source": "PubChem BioAssay (EPA / NIEHS)", "note": "Where a structure was tested more than once in an assay, its records may differ in their call. Active and inactive are the calls of the source. The calls were made as follows: active = hit-call score of the fitted dose curve at least 0.9, where 1 is the maximum; inactive = score below 0.9.", "data": [{"biological_target": "Hypoxia-inducible factor 1-alpha (Homo sapiens) (UniProt Q16665)", "sequence (Q16665 whole entry, looked up)": "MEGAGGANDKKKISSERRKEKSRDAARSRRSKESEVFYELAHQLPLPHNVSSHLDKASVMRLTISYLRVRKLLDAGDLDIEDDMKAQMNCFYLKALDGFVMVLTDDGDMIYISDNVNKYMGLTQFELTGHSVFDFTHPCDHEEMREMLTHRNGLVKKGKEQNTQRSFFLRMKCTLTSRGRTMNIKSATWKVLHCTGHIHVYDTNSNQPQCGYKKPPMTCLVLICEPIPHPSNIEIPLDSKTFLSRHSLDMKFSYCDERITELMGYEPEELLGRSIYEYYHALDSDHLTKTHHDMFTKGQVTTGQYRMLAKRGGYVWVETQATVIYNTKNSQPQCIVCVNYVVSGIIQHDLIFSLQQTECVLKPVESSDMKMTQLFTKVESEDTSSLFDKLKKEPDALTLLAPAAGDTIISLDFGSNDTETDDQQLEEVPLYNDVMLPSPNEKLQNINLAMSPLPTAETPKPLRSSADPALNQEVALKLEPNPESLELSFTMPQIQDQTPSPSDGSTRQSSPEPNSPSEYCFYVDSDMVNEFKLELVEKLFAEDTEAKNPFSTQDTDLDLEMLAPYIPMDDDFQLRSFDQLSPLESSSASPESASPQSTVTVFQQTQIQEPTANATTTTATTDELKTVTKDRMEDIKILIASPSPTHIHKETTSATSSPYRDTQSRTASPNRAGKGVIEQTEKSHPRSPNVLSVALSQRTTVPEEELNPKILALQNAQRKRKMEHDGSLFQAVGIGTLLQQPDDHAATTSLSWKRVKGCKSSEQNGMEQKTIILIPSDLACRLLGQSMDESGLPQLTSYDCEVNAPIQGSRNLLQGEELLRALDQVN", "assay": "ATG_HIF1a_CIS: Attagene CIS-FACTORIAL HepG2 Assay for human Hypoxia Inducible Factor 1 (HIF1A) (AID 2282951)", "settings": "HepG2 Attagene cis-factorial HIF1a reporter transcription; actives raise or lower the signal", "description": "ATG_CIS is a cell-based, multiplexed-readout assay that uses HepG2, a human liver cell line, with measurements taken at 24 hours after chemical dosing in a 24-well plate.ATG_HIF1a_CIS is one of 52 assay component(s) measured or calculated from the ATG_CIS assay. It is designed to make measurements of mRNA induction, a form of inducible reporter, as detected with fluorescence intensity signals by Reverse transcription polymerase chain reaction (RT-PCR) and Capillary electrophoresis technology.Data from the assay component ATG_HIF1a_CIS was analyzed into 1 assay endpoint. This assay endpoint, ATG_HIF1a_CIS, was analyzed with bidirectional fitting relative to DMSO as the negative control and baseline of activity. Using a type of inducible reporter, measures of mRNA for gain or loss-of-signal activity can be used to understand the reporter gene at the transcription factor-level as they relate to the gene HIF1A. Furthermore, this assay endpoint can be referred to as a primary readout, because this assay has produced multiple assay endpoints where this one serves a reporter gene function. To generalize the intended target to other relatable targets, this assay endpoint is annotated to the dna binding intended target family, where the subfamily is basic helix-loop-helix protein.\nHuman liver HepG2 cells are transiently transfected with multiple reporter transcription units (MRTUs) in 6-well plates using FuGene 6 reagent (Roche; 3 ml FuGene/1 mg DNA). The MRTU constructs are regulated by a cis-regulating element (promoter). […] A major difference between the CIS and TRANS system is that in CIS activities of endogenous TFs are measured, whereas the TRANS assay evaluates changes in activities of exogenous, chimeric NR-Gal4 proteins. […] At the end of 24 hour incubation, total RNA was isolated using TriZol reagent (Invitrogen). The isolated RNA is then reverse-transcribed using oligo(dT) primer and Mo-MLV reverse transcriptase (Invitrogen) with DNAse I (Ambion) treatment for 30 min. The one-tenth of the produced cDNA was amplified by PCR using Taq DNA polymerase (Invitrogen) and two reporter sequence-specific primers. The PCR products were fluorescently labeled by primer extension with 6-arboxyfluorescein (6-FAM) 5'-labeled reporter sequence-specific primer (2 min at 95 C, 20 s at 68 C and 10 min at 72 C) and these products were digested with 5U of HpaI (New England Biolabs) for 2h at 37 C. The fragments were purified using Qiaquick PCR columns (Qiagen), analyzed on an ABI 3130xL genetic analyzer (Applied Biosystems) with peak positions identified by using a set of X-rhodamine (ROX)-labeled MapMarker1000 molecular weight standards (BioVentures). The raw capillary electrophoresis data was processed using Attagraph software (Attagene).", "values": [{"smiles": "CCOP(=S)(OCC)SCn1c(=O)oc2cc(Cl)ccc21", "AC50": "28.8 µM (active)"}, {"smiles": "CCCC1COC(Cn2cncn2)(c2ccc(Cl)cc2Cl)O1", "note": "(stereo unspecified)", "AC50": "50 µM (active)", "outcome": "inactive"}, {"smiles": "CC1COC(Cn2cncn2)(c2ccc(Oc3ccc(Cl)cc3)cc2Cl)O1", "note": "(stereo unspecified)", "outcome": "inactive"}, {"smiles": "C=CCC1=C(C)C(OC(=O)C2C(C=C(C)C)C2(C)C)CC1=O", "note": "(stereo unspecified)", "AC50": "35 µM (active) [middle of 4 runs]", "outcome": "inactive"}, {"smiles": "COC(=O)N(OC)c1ccccc1COc1ccn(-c2ccc(Cl)cc2)n1", "outcome": "inactive"}, {"smiles": "CCOc1cc(Oc2ccc(C(F)(F)F)cc2Cl)ccc1[N+](=O)[O-]", "outcome": "inactive"}, {"smiles": "O=C(O)COc1nc(Cl)c(Cl)cc1Cl", "outcome": "inactive"}, {"smiles": "COC(=O)c1ccccc1C(=O)OC", "outcome": "inactive"}, {"smiles": "Fc1ccc(Oc2ccnc3cc(Cl)cc(Cl)c23)cc1", "outcome": "inactive"}, {"smiles": "O=C(Nc1ccccc1)Nc1ccnc(Cl)c1", "outcome": "inactive"}, {"smiles": "N#Cc1cc(Br)c(O)c(Br)c1", "outcome": "inactive"}, {"smiles": "N#CC(CCc1ccc(Cl)cc1)(Cn1cncn1)c1ccccc1", "note": "(stereo unspecified)", "outcome": "inactive"}, {"smiles": "CNC(=S)S", "outcome": "inactive"}, {"smiles": "CCNc1nc(Cl)nc(NC(C)C)n1", "outcome": "inactive"}, {"smiles": "CC(Oc1ccc(Cl)cc1Cl)C(=O)O", "note": "(stereo unspecified)", "outcome": "inactive"}, {"smiles": "Cc1c(F)c(F)c(COC(=O)C2C(/C=C(\\Cl)C(F)(F)F)C2(C)C)c(F)c1F", "note": "(stereo unspecified)", "outcome": "inactive"}, {"smiles": "CON(C)C(=O)Nc1ccc(Cl)c(Cl)c1", "outcome": "inactive"}, {"smiles": "CCCCNC(=O)n1c(NC(=O)OC)nc2ccccc21", "outcome": "inactive"}, {"smiles": "CC(C)Oc1cc(-n2nc(C(C)(C)C)oc2=O)c(Cl)cc1Cl", "outcome": "inactive"}, {"smiles": "C=CCC1=C(C)[C@@H](OC(=O)[C@@H]2[C@@H](C=C(C)C)C2(C)C)CC1=O", "outcome": "inactive"}, {"smiles": "CC(C)(C)c1ccc(CSc2cnn(C(C)(C)C)c(=O)c2Cl)cc1", "AC50": "0.407 µM (active)"}, {"smiles": "COc1nc(C)nc(NC(=O)NS(=O)(=O)c2ccccc2Cl)n1", "outcome": "inactive"}, {"smiles": "COP(N)(=O)SC", "note": "(stereo unspecified)", "outcome": "inactive"}, {"smiles": "O=C(O)c1nc(Cl)ccc1Cl", "outcome": "inactive"}, {"smiles": "COc1ccc(C(c2ccc(OC)cc2)C(Cl)(Cl)Cl)cc1", "outcome": "inactive", "AC50": "3.88 µM (active)"}, {"smiles": "Cc1cc(Cl)ccc1OCC(=O)O", "outcome": "inactive"}, {"smiles": "N#Cc1nn(-c2c(Cl)cc(C(F)(F)F)cc2Cl)c(N)c1S(=O)C(F)(F)F", "note": "(stereo unspecified)", "outcome": "inactive"}, {"smiles": "CN(C)C(=S)SSC(=S)N(C)C", "outcome": "inactive"}, {"smiles": "COc1nc(NC(C)C)nc(NC(C)C)n1", "outcome": "inactive"}, {"smiles": "CCCCNC(=O)OCC#CI", "outcome": "inactive"}, {"smiles": "Cc1ccc(-c2c(Cl)nc(C#N)n2S(=O)(=O)N(C)C)cc1", "outcome": "inactive"}, {"smiles": "COP(=S)(OC)Oc1nc(Cl)c(Cl)cc1Cl", "outcome": "inactive"}, {"smiles": "COC(=O)C=C(C)OP(=O)(OC)OC", "outcome": "inactive"}, {"smiles": "CC(C)C1(C)N=C(c2nc3ccccc3cc2C(=O)O)NC1=O", "note": "(stereo unspecified)", "outcome": "inactive"}, {"smiles": "CO/C=C(/C(=O)OC)c1ccccc1Oc1cc(Oc2ccccc2C#N)ncn1", "outcome": "inactive"}, {"smiles": "CCNc1nc(Cl)nc(NCC)n1", "outcome": "inactive"}, {"smiles": "CCCCOC(=O)c1ccccc1C(=O)OCCCC", "AC50": "59.5 µM (active)", "outcome": "inactive"}]}]}
